Data on 20 compounds can be found in PubChem BioAssay (NCI).

About 79,000 compounds went through this panel and 15% of them were active in at least one assay; those are over-represented in the sample as a whole. Unmarked numbers belong to inactive results. Calls of active or inactive are those of the source. Cut-off read from the data, not from the text of the source: active = growth inhibition above about 70%; inactive = the rest.

Test [1] is described as follows: NCI Yeast Anticancer Drug Screen. Data for the rad50 strain (AID 155).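 Note: 0% = growth of vehicle-only cultures of the same strain.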 Conditions: S. cerevisiae rad50 strain growth inhibition; at 50.0 µM; stronger effect = higher value. In short, it runs like this:
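DNA repair mutant yeast, compound exposure, growth read-out; inhibition is taken relative to vehicle.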

Test [2] can be described thus: NCI Yeast Anticancer Drug Screen. Data for the mec2-1 strain (AID 157). Conditions: S. cerevisiae mec2-1 strain, at 50.0 µM, stronger effect = higher value. In short, it runs like this:
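Vehicle-treated cultures served as reference for growth inhibition of compound-exposed mec2-1 yeast.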

A short description of test [3]: NCI Yeast Anticancer Drug Screen. Data for the sgs1 mgt1 strain (AID 161).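 Note: 0% = growth of cultures given vehicle only.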 The note with it: S. cerevisiae sgs1 mgt1 strain, at 50.0 µM, stronger effect = higher value. In short, it runs like this:
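Genetically altered yeast, compound exposure, growth inhibition relative to vehicle.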

Test [4] is described as follows: NCI Yeast Anticancer Drug Screen. Data for the cln2 rad14 strain (AID 165).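 Note: 0% = growth equal to vehicle treated cultures.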 Conditions: S. cerevisiae cln2 rad14 strain, at 50.0 µM, stronger effect = higher value. In short, it runs like this: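 Each compound was tested on cln2 rad14 yeast. Inhibition of growth was calculated against vehicle-exposed controls.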
The nature of test [5]: NCI Yeast Anticancer Drug Screen. Data for the bub3 strain (AID 167). The note with it: S. cerevisiae bub3 mutant strain, at 50.0 µM, stronger effect = higher value. In short, it runs like this:
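In this screen, a yeast mutant lacking normal mitotic checkpoint function is challenged with compound. Relative growth versus vehicle gives the inhibition value.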

Test [6] is described as follows: NCI Yeast Anticancer Drug Screen. Data for the mlh1 rad18 strain (AID 175). Conditions: S. cerevisiae mlh1 rad18 strain growth inhibition; at 50.0 µM; stronger effect = higher value. In short, it runs like this: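 Vehicle-treated cultures served as the reference for growth inhibition in a yeast strain carrying DNA damage repair alterations exposed to each compound.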

Regarding `CCOc1cc(=O)cc2n(-c3cc(OCC)c(OC)c(OCC)c3)c3ccccc3nc1-2`, the growth inhibition in test [1] was 38%; in test [2] it was 11.7%; in test [3] it was 23.6%; in test [4], 21.9%; in test [5], -1.4%; in test [6], -1.2%.
Consider `CC1C2(c3ccccc3)C(C(=O)c3ccccc3)NC(c3ccccc3)C12c1ccccc1` (stereo not given), for which the growth inhibition was 46% in test [1]; 6.35% in test [2]; 28.2% in test [3]; 18.9% in test [4]; 2.2% in test [5]; 34.6% in test [6].
Take `Cc1cc(C)cc(NC(=O)CCC(=O)C2CCC/C2=N\NC(=O)C(=O)NN)c1` (stereo not given): the growth inhibition was 3.95% in test [1]; -2.7% in test [2]; -20.6% in test [3]; 2.1% in test [4]; 5.2% in test [5]; -6.8% in test [6].
For the compound `Nc1ccc(N)c(N)c1`, the growth inhibition in test [1] is 26.3%; in test [2] it was 53.1%; in test [3] it was 31.4%; in test [4], -31.2%; in test [5], -4.9%; in test [6], 6.8%.
For `CSc1ccc(OC(=O)Nc2ccc(Cl)c(Cl)c2)cc1C`, the growth inhibition is 95.3% (active) in test [1]; 96.5% (active) in test [2]; 96.9% (active) in test [3]; 95% (active) in test [4]; 94.7% (active) in test [5]; 95.1% (active) in test [6].
In the case of `N#CNC1=C(C#N)C(c2ccccc2)CC(=O)N1` (stereo not given), the growth inhibition in test [1] was 4.35%; in test [2], 25.5%; in test [3], 24.9%; in test [4], 0%; in test [5], -0.4%; in test [6], 10.2%.
Turning to `CC1(C)OC(COCCOCCCCCO)C(COCCOCCCCCO)O1` (stereo not given), the growth inhibition in test [1] is 7.1%; in test [2], 3.75%; in test [3], 6.2%; in test [4] it was 17.9%; in test [5] it was -3.05%; in test [6] it was 6.7%.
For the compound `CN(C)Cc1ccccc1C=C(c1ccccc1)c1ccccc1`, the growth inhibition was 3.05% in test [1]; 0.65% in test [2]; -6.2% in test [3]; -37.9% in test [4]; 0.55% in test [5]; -9.8% in test [6].
Take `COC(=O)C(C(=O)c1ccccc1)c1ccccc1` (stereo not given): the growth inhibition was 30.6% in test [1]; 16.9% in test [2]; 9.5% in test [3]; 6.35% in test [4]; 8.4% in test [5]; 38.7% in test [6].
Turning to `COc1ccc(CC[n+]2cccc(/C(=N/O)c3ccccc3)c2)cc1OC`, the growth inhibition was 46.9% in test [1]; -8.3% in test [2]; 25.2% in test [3]; 2.7% in test [4]; 8.25% in test [5]; 6.35% in test [6].
As to `COc1ccc(-c2c(N)nc(=S)[nH]c2C(=O)O)cc1`, the growth inhibition in test [1] was -8.65%; in test [2] it was 9.85%; in test [3], -9.15%; in test [4], -21.2%; in test [5], 8.75%; in test [6], -17.7%.
Take `C[C@]12CCC3c4ccc(OC(=O)c5ccccc5)cc4CC[C@H]3C1CC[C@@H]2OC(=O)C12OC1CCC2=O` (stereo not given in full): the growth inhibition is -5.4% in test [1]; -35.5% in test [2]; -7.55% in test [3]; 1.75% in test [4]; -27.9% in test [5]; -9.85% in test [6].
`C(=C1c2c(ccc3ccccc23)Oc2ccc3ccccc3c21)c1ccccc1`: the growth inhibition is 14.3% in test [1]; 10.6% in test [2]; 12.3% in test [3]; -30.1% in test [4]; 1.65% in test [5]; 14.3% in test [6].
For the compound `CCOC(=O)C1CCC/C1=N/Nc1ccc([N+](=O)[O-])cc1[N+](=O)[O-]` (stereo not given), the growth inhibition in test [1] was -1%; in test [2], 10.6%; in test [3] it was 3.25%; in test [4], -21.9%; in test [5] it was -5.3%; in test [6], -4.75%.
Turning to `O=C1N(Cc2ccccc2)[C@H]2CS(=O)(=O)C[C@@H]2N1Cc1ccccc1`, the growth inhibition in test [1] is 0.9%; in test [2], 4.1%; in test [3] it was 8.75%; in test [4], -10%; in test [5], 0.85%; in test [6] it was 12.7%.
Regarding `CC1CN(Cc2ccccc2)CCC1N1CCCC1` (stereo not given), the growth inhibition in test [1] is 24.8%; in test [2], 11.8%; in test [3], 27.6%; in test [4], 29.4%; in test [5], 23.2%; in test [6] it was 21.4%.
Consider `CN(C)CCC(/C=C/c1ccccc1)=N\Nc1ccccc1`, for which the growth inhibition in test [1] was 19.6%; in test [2] it was -14.9%; in test [3] it was -11.9%; in test [4] it was 5.5%; in test [5], -12.8%; in test [6] it was 36.5%.
With `Cc1nc2cccc3ccc4cc5ccccc5c1c4c32`, the growth inhibition is 69.6% in test [1]; 12.7% in test [2]; 16.1% in test [3]; 7.3% in test [4]; 25.9% in test [5]; 14.9% in test [6].
Regarding `CC1CC2=C(C1)C(C1(C)C(=O)CC3C(C1=O)C3(C)C)C(C)C2=O` (stereo not given), the growth inhibition in test [1] was 2.3%; in test [2], -24.6%; in test [3], 5.5%; in test [4], 3.3%; in test [5], 4.6%; in test [6] it was -44.6%.
Take `Nc1ccc2c(c1)C(=O)c1c(F)c(F)c(F)c(F)c1-2`: the growth inhibition in test [1] was 16.6%; in test [2], -0.9%; in test [3], -10.7%; in test [4], -13.2%; in test [5], 4.85%; in test [6] it was 11.9%.
